Screens from PubChem BioAssay.
A selection: hits, their analogues and other compounds. The true share with any hit is near 4.3%.
DRD3 agonist: qHTS of D3 Dopamine Receptor Agonist: qHTS | D(3) dopamine receptor (Homo sapiens), P35462 | D3R DiscoveRx beta-arrestin cells, luminescence, 90 min | max activation, % | actives 0.58% (n = 410,000) | AID 652048, 2013; in the data active = max activation above about 30%; note: 0% is about no effect
Target sequence (P35462 whole entry, looked up): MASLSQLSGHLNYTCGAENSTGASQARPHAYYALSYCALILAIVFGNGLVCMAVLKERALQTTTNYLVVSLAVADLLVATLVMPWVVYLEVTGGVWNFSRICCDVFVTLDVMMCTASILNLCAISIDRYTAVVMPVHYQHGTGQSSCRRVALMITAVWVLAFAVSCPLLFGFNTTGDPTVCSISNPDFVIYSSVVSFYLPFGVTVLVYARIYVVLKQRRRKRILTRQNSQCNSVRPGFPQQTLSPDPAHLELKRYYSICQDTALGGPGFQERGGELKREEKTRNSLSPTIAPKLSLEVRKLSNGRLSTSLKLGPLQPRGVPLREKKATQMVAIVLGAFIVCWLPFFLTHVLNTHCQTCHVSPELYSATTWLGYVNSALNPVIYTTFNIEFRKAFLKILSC
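Agonist-mode cell screen: cells plated at 1500/well and incubated overnight at 37 °C, then exposed to library compounds for 90 min at 37 °C. Detection reagent was added for 30–60 min at room temperature, and luminescence was read.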
GLP1R ag: qHTS of GLP-1 Receptor Agonists; Glucagon-like peptide 1 receptor (Homo sapiens), P43220; HEK293 GLP-1R CRE-luciferase, luminescence, 4-6 h; cells express a hypersensitive GLP-1R form; Potency, µM (titrated, usually from 45.6 µM), inactives show at the highest dose activation, usual class: activators; actives 0.007% (n = 380,000); note: potency is the fitted concentration of half-maximal effect; % of control where 0% means no effect
DRD3 antagonist: qHTS of D3 Dopamine Receptor Antagonist: qHTS; D(3) dopamine receptor (Homo sapiens), P35462; max response, negative = inhibition, %; D3R cells, DiscoveRx beta-arrestin luminescence, antagonist mode; hits give low values; actives 2.5% (n = 360,000); in the data active = max response below about -50%; inconclusive = no clear call, values can overlap the other calls; note: % is set by controls: 0 for no effect and ±100 for the full control effect
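Cells expressing the human receptor were seeded at 1500 cells/well, incubated overnight at 37 degrees C in 5% CO2, then exposed to library compounds with dopamine controls for 90 minutes at 37 degrees C before luminescent detection.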
GLP-1R inv ag: qHTS of GLP-1 Receptor Inverse Agonists (Inhibition Mode); actives 1.6% (n = 410,000); AID 624417, 2012; Glucagon-like peptide 1 receptor (Homo sapiens), P43220; HEK293 GLP-1R CRE-luciferase, luminescence, 24 h; GLP-1R form is constitutively active; Potency, µM (top dose mostly 38.3 µM), without a hit: at the top dose activity change, negative = inhibition, most hits filed as inhibitors; note: potency is the fitted concentration of half-maximal effect; % is set by controls: 0 for no effect and ±100 for the full control effect; nearly all actives have a fitted effect of over 55% in size
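HEK293 cells stably co-expressing a cAMP-responsive luciferase reporter and constitutively active GLP-1R were seeded, incubated 12 h, then exposed to compounds for 24 h at 37 C. Luminescence was read 12 min after detection reagent; inverse agonists lower signal.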
An asterisk follows results filed as active; u = inconclusive; x = not tested or not shown. Unless noted, calls come from the whole dose curve; as a rule, active = well fitted curve in the direction sought with a large enough effect; inconclusive = small, poorly fitted or top-dose-only effect, or another doubt; inactive = no such curve, though single readings can be large; an effect the other way counts as inactive or inconclusive.

SMILES	DRD3 agonist	GLP1R ag	DRD3 antagonist	GLP-1R inv ag
O=C(c1cc2sccc2n1Cc1ccc(F)cc1)N1CCN(c2nc3ccccc3s2)CC1	4	-6%	7	4.5µM*
CCCCc1ccc(NC(=O)CSc2nc3ccccc3nc2N2CCOCC2)cc1	11	x	x	10%
CCc1ccccc1N1CSC2=C(C#N)C(c3cc(OC)c(OC)cc3OC)CC(=O)N2C1 (stereo not given)	-1	11%	-68*	3%
Cc1ccccc1N=Nc1ccc(O)c2ncccc12	-4	8%	-117*	22%
CCCC(=O)c1ccc(OC(=O)c2c(-c3ccccc3Cl)noc2C)cc1	-3	x	x	-6%
Cc1ccc(Nc2c(-c3ccccc3O)nc3cnccn23)cc1	16	15%	14	u
CC(C)c1ccc(-c2nn(-c3ccccc3)cc2C2C(C#N)=C(N)OC3=C2C(=O)CC(C)(C)C3)cc1 (stereo not given)	1	-11%	3	13µM*
Cc1cc(C)c(OCCCNCc2ccccc2)c(Br)c1	-16	-3%	-28	u
COC(=O)c1ccc(Nc2cc(C)nc3ccc(C)cc23)cc1	-16	5%	-21	10µM*
O=C(Nc1ccc(F)c(F)c1)c1cc(S(=O)(=O)NC2CCCC2)ccc1F	-10	x	x	10µM*
O=C(CSc1nnc(-c2ccco2)n1Cc1ccccc1)OC1CCCCC1	0	1%	-5	10µM*
C=CCN1CCc2cc(O)c(O)cc2C(c2ccccc2)C1 (stereo not given)	139*	1%	32	12%
O=C(O)COCC(=O)Nc1ccc(-n2nc(C(F)(F)F)cc2-c2cccs2)cc1	1	1%	-6	19%
Cc1cc(C)c2c(n1)sc1c(=O)n(Cc3ccccc3Cl)nnc12	3	-5%	-51*	0%
COc1cc(-c2cc(C(=O)Nc3ccc(S(=O)(=O)NCc4ccco4)cc3)c3ccccc3n2)cc(OC)c1OC	7	2%	37	2µM*
CC(=O)c1cccc(NC(=O)Cn2c(=O)oc3cc(S(=O)(=O)NC4CCCC4)ccc32)c1	6	x	x	-7%
CCOC(=O)N1CCC(NC(=S)Nc2ccc3nc(N4CCN(CC)CC4)cc(C)c3c2)CC1	-9	18%	-15	8.9µM*
CC(C)(C)OC(=O)N1CCN(C(=O)c2[nH]cnc2C(=O)N[C@@H](Cc2ccccc2)C(=O)OCc2ccccc2)CC1	0	6%	-13	1%
CCN1CCc2c(C#N)c(N3CCCCC3)nc(N3CCOCC3)c2C1	0	11%	-53*	u
NS(=O)(=O)c1ccc(N2N=C(c3ccccc3)CC2c2cccc(F)c2)cc1 (stereo not given)	-2	-1%	3	u
CCOC(=O)c1[nH]c(C)c(CCC(=O)Nc2cccc(C(F)(F)F)c2)c1C	-6	x	x	u
CC(C)(C)OC(=O)NCCCCCc1nnc(SCc2c(F)cccc2Cl)o1	6	14%	-6	10µM*
CCN1CCN(c2ccc([N+](=O)[O-])c(Sc3nc4ccccc4[nH]3)c2)CC1	-39	10%	-94*	u
Cc1cc(S(=O)(=O)Nc2ccc(-c3ccc(N4CCCCC4)nn3)cc2)c(C)cc1Cl	21	x	x	7.1µM*
Cc1cccc(C)c1OCC(=O)NCc1nnc(SCC(=O)NC2CCCCC2)n1C	-7	-6%	-72*	0%
SMILES	DRD3 agonist	GLP1R ag	DRD3 antagonist	GLP-1R inv ag
CCCC(=O)NC(c1ccco1)c1c(O)ccc2ccccc12 (stereo not given)	-5	-2%	13	u
O=C(/C=C/c1cccs1)NCc1cccs1	-2	-1%	-8	-6%
Cc1ccc2c(c1)c1c(n2CC(O)CNC2CCCC2)CCCC1 (stereo not given)	-2	-1%	26	11µM*
CN1CCN(CCCCOc2ccc(Br)cc2)CC1	-1	-2%	-7	u
O=c1c2ccccc2sc2c(CO)ccc(NCCN3CCCCC3)c12	-26	-13%	u	10µM*
CC(=O)[C@H]1CC[C@H]2[C@@H]3CC=C4C[C@@H](O)CC[C@]4(C)[C@H]3CC[C@]12C	4	-5%	-7	12%
Cc1ccccc1Cn1c(CN2CCC(C(=O)NCCc3ccccc3)CC2)cc2ccccc21	-13	x	x	11µM*
Cc1csc2nc(COC(=O)c3cccc(NC(=O)COc4ccc(Cl)cc4)c3)cc(=O)n12	0	x	x	13%
O=C(/C=C/c1ccc2c(c1)OCO2)NCCSCc1c(Cl)cccc1Cl	-8	-1%	u	10µM*
CCCCC(=O)NC(c1ccco1)c1c(O)ccc2ccccc12 (stereo not given)	1	-5%	6	8.9µM*
O=C(N/N=C/C1CCCCC1)c1ccccc1-n1cccc1	36*	7%	2	19%
COc1cc(-c2nc(C(=O)NCC3CCCO3)cc3c2[nH]c2ccccc23)cc(OC)c1OC (stereo not given)	33*	-4%	88	-51%
Fc1ccccc1NC(=S)N/N=C/c1ccccc1Br	-20	13%	-79*	u
O=C(NNc1nc2ccc(Cl)cc2s1)c1cc(-c2cccs2)nc2ccccc12	42*	-7%	109	u
Fc1ccc2cnc(-c3ccccc3)c(-c3cccc(C(F)(F)F)c3)c2c1	-13	4%	-64*	u
Cc1cc(C)cc(NC(=O)CN2CCN(c3ccccc3)CC2)c1	-4	1%	11	-45%
CN=C1C=CC(=C(c2ccc(N(C)C)cc2)c2ccc(N(C)C)cc2)C=C1	-24	-4%	x	x
CCN1CCCC1CN(Cc1cc2ccc(C)cc2[nH]c1=O)C(=S)Nc1ccc(F)cc1 (stereo not given)	-25	1%	-82*	-16%
COc1ccc(C(=O)CCN2CCc3cc(OC)c(OC)cc3C2)cc1	-19	-1%	-59*	u
COc1ccc2c(c1)c(CC(=O)Nc1nnc(C3CC3)s1)c(C)n2C(=O)c1ccc(Cl)cc1	54*	5%	79	10%
CCN(C[C@H]1N[C@@](Cc2ccccc2)(C(=O)OC)[C@H]2C(=O)N(Cc3ccccc3)C(=O)[C@@H]12)C(=O)C1CCCCC1	-26	-2%	-57*	-13%
CCC(=O)N1c2ccccc2CC1C(=O)NCCN1CCN(c2ccccc2F)CC1 (stereo not given)	-24	x	x	1%
O=C(CSc1nnc(COc2ccccc2)n1-c1ccccc1)c1cccs1	-10	0%	3	8.9µM*
CC(=O)c1ccc(-c2cccc(-c3cc(=O)oc4ccc(C(C)(C)C)cc34)c2)cc1	39*	20%	37	5%
CCCOc1ccc(-c2nonc2NC(=O)c2oc3ccc(Cl)cc3c2C)cc1OCCC	-7	x	x	8%
Cc1ccccc1C(=O)NCCN1CCC(n2c(=O)[nH]c3ccccc32)CC1	-11	-5%	-109*	25%
S=C(NNc1ccc2ccccc2c1)NC1CCCCC1	-13	0%	0	10µM*
CCc1nc2c(c(=O)[nH]1)C1(CCCC1)Cc1ccccc1-2	3	2%	11	-3%
